Drawing on PubChem BioAssay AID1861 (The Scripps Research Institute Molecular Screening Center, 2009), this text covers inhibition for 57 compounds.

The structures appear in SMILES notation. Out of some 290,000 compounds screened, about 3,100 (1.1%) were called active. Cut-off read from the data, not from the text of the source: active = inhibition above about 16% (passing the limit was not always enough); inactive = the rest. The sample as a whole holds a higher share of actives than the screen did.

Sequence of Neuropeptides B/W receptor type 1 (Homo sapiens) (P48145 whole entry, looked up): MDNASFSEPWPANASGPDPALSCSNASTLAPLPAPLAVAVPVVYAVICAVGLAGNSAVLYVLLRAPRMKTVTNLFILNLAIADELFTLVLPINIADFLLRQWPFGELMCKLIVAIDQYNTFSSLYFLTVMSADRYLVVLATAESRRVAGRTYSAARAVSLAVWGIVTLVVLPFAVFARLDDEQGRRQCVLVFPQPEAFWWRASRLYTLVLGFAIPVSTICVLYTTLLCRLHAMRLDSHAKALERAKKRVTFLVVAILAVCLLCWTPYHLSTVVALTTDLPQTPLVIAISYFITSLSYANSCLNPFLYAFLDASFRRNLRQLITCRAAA

This assay addresses Neuropeptides B/W receptor type 1 (Homo sapiens) (UniProt P48145). Nature of the assay: blockers of human neuropeptide B/W receptor 1 – cell-based, fluorescence, single concentration, primary screen (AID 1861).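 Note: cells stimulated with the agonist NPW; 0% = agonist with vehicle and 100% = vehicle without agonist.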 Particulars: GPR7-expressing cells, fluorescence antagonist assay; at 4.4 µM; stronger effect = higher value.
As a reminder, the inhibition is the drop in the measured response relative to a control, in per cent. As to `Cc1ccc2[nH]c3c(c2c1)CN(C(=O)CN1CCN(c2ccccc2)CC1)CC3`, the inhibition was 3.49% (inactive).
Regarding `O=C(NCCS(=O)(=O)c1ccc(Br)cc1)c1ccccc1Cl`, the inhibition was 1.64% (inactive).
The figure for `O=C(CSc1nnc(-c2ccco2)o1)NCC(=O)c1ccccc1` is 37.5% (active).
With `CCOCCCNC(=O)c1ccc(CS(=O)(=O)c2cccc(C(F)(F)F)c2)o1` the figure was 6.51% (inactive).
The figure for `O=C(CCc1ccccc1)Nc1ccc(NC(=O)C2CCCCC2)nc1` is 14% (inactive); for `Cc1ccc(C(=O)NCC(=O)OCC(=O)NC2CCCCCCC2)cc1` it is -6.33% (inactive); for `OC(CNCC1CCCO1)Cn1c2ccc(Br)cc2c2cc(Br)ccc21` (configuration not stated) it is 25.7% (active).
On to `C=C(C)C(=O)Nc1cccc(C(C)=O)c1`, for which the inhibition is -8.07% (inactive).
The figure for `OC(COc1ccc2ccccc2c1)CN1CCOCC1` (configuration not stated) is -2.78% (inactive); for `O=C(COc1ccc(S(=O)(=O)Nc2cccc(C(F)(F)F)c2)cc1)N1CCOCC1` it is 26.6% (active).
The figure for `O=c1oc2ccccc2c(CNc2ccccc2)c1[N+](=O)[O-]` is 6.62% (inactive); for `COc1ccc(C2(C)NC(=O)N(CC(=O)c3ccc4c(c3)OCO4)C2=O)cc1` (configuration not stated) it is 0.08% (inactive).
As to `Cc1ccc(S(=O)(=O)NCC2CCC(C(=O)N3CCOCC3)CC2)cc1` (configuration not stated), the inhibition was -4.78% (inactive).
With `COc1ccc(-c2nnc3n2CCCCC3)cc1` the figure was 1.65% (inactive); with `CCOC(=O)C1(CCOc2ccccc2)CCN(Cc2cc(OC)cc(OC)c2)CC1`, 15.4% (inactive); with `CN1CCN(CCNC(=O)Nc2ccc([N+](=O)[O-])cc2)CC1`, 1.21% (inactive).
The figure for `Cc1ccc(-c2nc(SCC(=O)Nc3ccccc3OC(F)F)c3c(C)c(C(=O)O)sc3n2)cc1` is 29.8% (active); for `CNC(=O)c1sc(Nc2ccc(OCc3ccccc3)cc2)nc1C` it is 1.33% (inactive).
On to `O=C(CN(Cc1ccc(Br)cc1)S(=O)(=O)c1ccccc1)NCc1ccncc1`, for which the inhibition was 5.84% (inactive).
The figure for `COCCCNC(=S)N1CCN(c2nc(-c3cccc(OC)c3)cs2)CC1` is 42.1% (active); for `Cc1ccc(NC(=O)NC(=O)c2ccccc2)cc1F` it is -0.7% (inactive).
Regarding `Cc1c(CCC(=O)N[C@@H](CC(C)C)C(=O)O)c(=O)oc2c(C)c3oc4c(c3cc12)CCCC4`, the inhibition is -11.3% (inactive).
As to `CCN(CC)c1ccc(C2C3CCCCC3(O)CCN2CC(=O)Nc2ccccc2)cc1` (configuration not stated), the inhibition was 0.06% (inactive).
With `COc1cccc(-n2c(SCC(=O)c3c[nH]c4ccccc34)nc3ccccc3c2=O)c1` the figure was -11.6% (inactive); with `Cc1ccc2nc(Nc3ccccc3)cc(C)c2c1`, -2.1% (inactive); with `C=CCSc1nsc(NC(=O)Nc2cccc(C(C)=O)c2)n1`, 32.5% (active).
The figure for `CN(Cc1c(F)cccc1Cl)S(=O)(=O)c1cccs1` is -1.36% (inactive); for `O=S(=O)(Nc1ccc2[nH]ncc2c1)c1ccccc1Cl` it is 6.14% (inactive).
With `Cc1ccc(NC2=C(Cl)C(=O)OC2OC(=O)c2ccccc2C)cc1` (configuration not stated) the figure was 36.4% (active); with `O=C(/C=C/c1cccs1)c1cc(Cl)ccc1OC(=O)N1CCOCC1`, -2.52% (inactive); with `CNS(=O)(=O)c1cccc(C(=O)NCC2CCCCC2)c1`, 5.35% (inactive).
As to `O=C(COc1ccc([N+](=O)[O-])cc1)Nc1ccc(N2CCCC2)cc1`, the inhibition is -6.84% (inactive).
The figure for `N#Cc1c(Cl)nc(-c2cccnc2)nc1-c1ccccc1` is 4.22% (inactive).
The figure for `CCN(CC)c1ccc([N+](=O)[O-])cc1C(=O)O` is -0.91% (inactive).
Regarding `O=C(NCCc1c[nH]c2ccc(Cl)cc12)c1ccc([N+](=O)[O-])cc1`, the inhibition is 7.45% (inactive).
With `CC(C)N1CCC(NC(=O)Nc2ccccc2)CC1` the figure was -11.8% (inactive).
With `Cc1ccc(Cl)c(NC(=O)CN2CCN(C=O)CC2)c1` the figure was 2.68% (inactive).
With `CSCc1ccc(C(=O)Nc2cc(C)cc(C)c2)cc1` the figure was 3.49% (inactive).
Consider `O=C(NCCCN1CCCCC1)c1ccc2c(c1)NC(=O)C(N1CCOCC1)S2` (configuration not stated), for which the inhibition was -14.1% (inactive).
As for `CC1CN(C(=O)CCC(=O)NCc2cccnc2)c2ccccc2O1` (configuration not stated), the inhibition is 6.78% (inactive).
With `Cc1nonc1C1CCCN1C(=O)c1cc(COc2cccc(C(F)(F)F)c2)on1` (configuration not stated) the figure was -2.6% (inactive).
The figure for `Cn1c(=O)c([N+](=O)[O-])c(Oc2ccccc2)c2ccccc21` is 101% (active); for `COc1cccc2cc(C(N)=O)/c(=N\NC(=O)c3ccccc3)oc12` it is 20.9% (inactive).
The figure for `COc1ccc(NC(=O)CSCc2ccc([N+](=O)[O-])cc2)cc1OC` is -12% (inactive); for `O=C(Nc1ccccc1Cl)Nn1cnnc1` it is -16.3% (inactive).
With `Cc1cc(C)cc(N(CC(=O)NC2CCCC2)C(=O)CCC(=O)Nc2nccs2)c1`, the inhibition is 4.8% (inactive).
In the case of `CCOC(=O)N1CCN(C(=O)C(C)NC(=O)c2ccco2)CC1` (configuration not stated), the inhibition is -2.9% (inactive).
The figure for `CCn1cc(C(=O)NCCC(=O)NCCO)c(=O)c2cc3c(cc21)OCO3` is -13.5% (inactive).
The figure for `COc1ccccc1CC(=O)NCCc1c[nH]c2ccccc12` is -0.98% (inactive); for `OCCN(Cc1ccccc1)Cc1ccc(Cl)cc1` it is -3.11% (inactive); for `Cc1cccc(CS(=O)(=O)c2ncc(Cl)c(C(=O)Nc3ccc(F)cc3)n2)c1` it is 39.8% (active).
The figure for `CC(NS(=O)(=O)c1ccc(Br)cc1)C(=O)NCC1CCCO1` (configuration not stated) is -6% (inactive); for `CSc1nc2ccc(NC(=O)c3c(F)cccc3F)cc2s1` it is -5.74% (inactive); for `Cc1ccccc1NC(=O)CCNS(=O)(=O)c1ccc2[nH]c(=O)oc2c1` it is -12.7% (inactive).
Consider `O=C(Nc1ccccc1F)c1ccc2c(c1)OCO2`, for which the inhibition is 30.2% (active).
With `O=C(CC1SC(=Nc2ccccc2)N(Cc2ccccn2)C1=O)Nc1cccc(Cl)c1` (configuration not stated) the figure was -4.47% (inactive).
With `CCCCSCCCNC(=O)C1CCC(CNS(=O)(=O)c2ccc(NC(C)=O)cc2)CC1` (configuration not stated) the figure was 3.79% (inactive).
